Inconclusive results are not listed. Active and inactive are the calls of the source. Unless noted, the call rests on the fitted dose curve; in most records, active means well fitted curve in the direction sought with a large enough effect in the repeat runs; inconclusive means weak or mixed curves; inactive means no such curve, though single readings can be large; an effect the other way counts as inactive or inconclusive. Positions of bridges follow the written chain, without caps; N, C: chain ends. Non-standard residues stand in square brackets, D forms with d. Residues, ends and D or L forms follow the SMILES beside them. hArg = N=C(N)NCCCC[C@H](N)C(=O)O; Mpa = O=C(O)CCS
What was measured:
[1] = qHTS assay to identify small molecule antagonists of the thyroid receptor (TR) signaling pathway - cell viability counter screen (AID 743064); further: nearly all actives have a fitted effect of over 50% in size; further: potency means the concentration at half of the fitted maximal effect
How it was run: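 Rat GH3 pituitary tumor cells stably expressing two TR response elements driving luciferase were plated, rested 4 h, then dosed with library compounds and T3 (1 nM final). After 23.5 h at 37 °C, CellTiter-Fluor was added for 30 min and fluorescence recorded.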

[2] = qHTS assay to identify small molecule antagonists of the thyroid receptor (TR) signaling pathway (AID 743065); further: nearly all actives have a fitted effect of over 55% in size; further: potency means the concentration at half of the fitted maximal effect
How it was run: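 GH3.TRE-Luc rat pituitary cells carrying two TR response elements driving luciferase were plated for 4 h, given compound plus 1 nM T3 (final), and incubated 23.5 h at 37 C. ONE-Glo luminescence measured reporter inhibition; CellTiter-Fluor fluorescence tracked cytotoxicity.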

[3] = system: thyroid hormone receptor (rat, GH3 cells); assay: qHTS assay to identify small molecule agonists of the thyroid receptor (TR) signaling pathway (AID 743066; calls by dose curve)
[4] = biological target: Estrogen receptor (Homo sapiens) (UniProt P03372); assay: qHTS assay to identify small molecule antagonists of the estrogen receptor alpha (ER-alpha) signaling pathway (AID 743069; active means well fitted curve in the direction sought with a large enough effect in the signal ratio in the repeat runs, not every such curve was filed as active; the % refers to the signal ratio)
How it was run: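 Screening used a UAS-driven beta-lactamase reporter integrated into HEK293 cells expressing ER-alpha, stimulated with 17beta-estradiol alongside test compounds over 18 hr at 37C; signal came from LiveBLAzer B/G FRET fluorescence.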

[5] = qHTS assay to identify small molecule antagonists of the estrogen receptor alpha (ER-alpha) signaling pathway - cell viability counter screen (AID 743074; calls by dose curve; further: nearly all actives have a fitted effect of over 45% in size)
[6] = biological target: Estrogen receptor (Homo sapiens) (UniProt P03372); assay: qHTS assay to identify small molecule agonists of the estrogen receptor alpha (ER-alpha) signaling pathway (AID 743075; calls by dose curve)
[7] = biological target: Estrogen receptor (Homo sapiens) (UniProt P03372); assay: qHTS assay to identify small molecule agonists of the estrogen receptor alpha (ER-alpha) signaling pathway using the BG1 cell line (AID 743079); further: nearly all actives have a fitted effect of over 20% in size
[8] = qHTS assay to identify small molecule antagonists of the estrogen receptor alpha (ER-alpha) signaling pathway using the BG1 cell line (AID 743080; calls by dose curve;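 further: BG1 cells stimulated with 17beta-estradiol alongside compound; series mostly up to about 70 µM; nearly all actives have a fitted effect of over 25% in size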)
How it was run: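 Endogenous full-length ER-alpha in BG1-Luc-4E2 cells drives a stably integrated 4×ERE luciferase gene; compounds were tested against 17beta-estradiol over 21.5 h, with luminescence and multiplexed viability fluorescence recorded.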

[9] = qHTS assay to identify small molecule antagonists of the estrogen receptor alpha (ER-alpha) signaling pathway using the BG1 cell line - cell viability counter screen (AID 743081);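 further: compound given together with 17beta-estradiol as the ER stimulus; series mostly up to about 70 µM; nearly all actives have a fitted effect of over 45% in size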
Aromatase (Homo sapiens) = Aromatase (Homo sapiens) (UniProt P11511); assay: qHTS assay to identify aromatase inhibitors (AID 743083); further: series mostly up to about 70 µM; nearly all actives have a fitted effect of over 55% in size
[10] = qHTS assay to identify aromatase inhibitors - cell viability counter screen (AID 743084);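 further: cells stimulated with testosterone during compound exposure; nearly all actives have a fitted effect of over 55% in size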
[11] = biological target: Aryl hydrocarbon receptor (Homo sapiens) (UniProt P35869); assay: qHTS assay to identify small molecule that activate the aryl hydrocarbon receptor (AhR) signaling pathway (AID 743085);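 further: HG2L7.5c1 human HepG2 liver cells with stably integrated DRE-driven firefly reporter; series mostly up to about 70 µM; nearly all actives have a fitted effect of over 15% in size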
How it was run: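 Compounds were tested in HepG2 hepatocellular carcinoma cells harbouring a stably integrated luciferase gene under control of 20 DREs. Increased reporter signal after 24 h treatment at 37C was taken as AhR activation.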

[12] = qHTS assay to identify small molecule that activate the aryl hydrocarbon receptor (AhR) signaling pathway - cell viability counter screen (AID 743086);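 further: HepG2 liver cells carrying the AhR DRE luciferase reporter; series mostly up to about 70 µM; nearly all actives have a fitted effect of over 45% in size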
How it was run: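 HepG2-AhR-luc (HG2L7.5c1) cells, 4000/well, were preincubated 5 h at 37C, exposed to compound in qHTS format for 24 hr at 37C, then given CellTiter-Fluor for 30 min; viability was read as fluorescence in the reporter wells.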

[13] = biological target: Peroxisome proliferator-activated receptor gamma (Homo sapiens) (UniProt P37231); assay: qHTS assay to identify small molecule agonists of the peroxisome proliferator-activated receptor gamma (PPARg) signaling pathway (AID 743094; active means well fitted activation curve with a large enough effect in the signal ratio in the repeat runs, not every such curve was filed as active; the % refers to the signal ratio)
How it was run: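 Agonism was assessed in a beta-lactamase reporter system, HEK293H cells with a stably integrated UAS-bla construct under PPARg control; the 17 h treatment at 37C preceded a 1 h room-temperature FRET substrate read.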

[14] = biological target: Peroxisome proliferator-activated receptor gamma (Homo sapiens) (UniProt P37231); assay: qHTS assay to identify small molecule antagonists of the peroxisome proliferator-activated receptor gamma (PPARg) signaling pathway (AID 743191; calls by dose curve; further: series mostly up to about 63 µM; nearly all actives have a fitted effect of over 30% in size)
How it was run: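 GeneBLAzer PPARg UAS-bla HEK293H cells carrying a UAS-driven beta-lactamase reporter were plated at 3000 cells/well, preincubated 5 h at 37C, then given compound for 17 h at 37C; LiveBLAzer B/G FRET substrate was read after 1 h at room temperature.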

[15] = qHTS assay to identify small molecule antagonists of the peroxisome proliferator-activated receptor gamma (PPARg) signaling pathway - cell viability counter screen (AID 743194); further: nearly all actives have a fitted effect of over 55% in size
How it was run: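 PPARg-UAS-bla HEK293H cells were plated, rested 5 h at 37 C, then treated with compounds plus rosiglitazone (50 nM final) for 17 h at 37 C; viability was then read by CellTiter-Glo luminescence after 30 min at room temperature.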

[16] = qHTS assay for small molecule agonists of the antioxidant response element (ARE) signaling pathway (AID 743202; active means well fitted activation curve with a large enough effect in the signal ratio in the repeat runs, not every such curve was filed as active; the % refers to the signal ratio)
How it was run: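 Steps: seed ARE-bla HepG2 cells (2,000/well); incubate 5 h at 37 C; add compounds by pin tool; incubate 16 h at 37 C; add FRET substrate; read fluorescence after 2 h at RT.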

[17] = qHTS assay for small molecule activators of the heat shock response signaling pathway - cell viability counter screen (AID 743209); further: nearly all actives have a fitted effect of over 50% in size
How it was run: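 Compounds dissolved in DMSO were added to overnight-plated HSE-bla HeLa cells and left 5 h at 37 C. Cell viability was quantified by luminescence using CellTiter-Glo.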

[18] = qHTS assay for small molecule activators of the heat shock response signaling pathway (AID 743210; active means well fitted activation curve with a large enough effect in the signal ratio in the repeat runs, with a control signal flat, not every such curve was filed as active; the % refers to the signal ratio;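 further: HeLa cells with beta-lactamase reporter driven by heat shock elements; series mostly up to about 63 µM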)
How it was run: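 Activation of heat shock element-controlled beta-lactamase expression is measured in HeLa cells by LiveBLAzer FRET fluorescence, with compound exposure lasting 5 h at 37 C and substrate loading 2.5 h at room temperature.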

[19] = qHTS assay for small molecule agonists of the antioxidant response element (ARE) signaling pathway - cell viability counter screen (AID 743203; calls by dose curve; further: nearly all actives have a fitted effect of over 55% in size)
How it was run: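 ATP content via CellTiter-Glo luminescence served as the viability measure. Cells: ARE-bla HepG2, 2,000 per well. Exposure: 16 hrs, 37C/5% CO2.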

Measured: Potency

Aryl hydrocarbon receptor (Homo sapiens), sequence (P35869 whole entry, looked up): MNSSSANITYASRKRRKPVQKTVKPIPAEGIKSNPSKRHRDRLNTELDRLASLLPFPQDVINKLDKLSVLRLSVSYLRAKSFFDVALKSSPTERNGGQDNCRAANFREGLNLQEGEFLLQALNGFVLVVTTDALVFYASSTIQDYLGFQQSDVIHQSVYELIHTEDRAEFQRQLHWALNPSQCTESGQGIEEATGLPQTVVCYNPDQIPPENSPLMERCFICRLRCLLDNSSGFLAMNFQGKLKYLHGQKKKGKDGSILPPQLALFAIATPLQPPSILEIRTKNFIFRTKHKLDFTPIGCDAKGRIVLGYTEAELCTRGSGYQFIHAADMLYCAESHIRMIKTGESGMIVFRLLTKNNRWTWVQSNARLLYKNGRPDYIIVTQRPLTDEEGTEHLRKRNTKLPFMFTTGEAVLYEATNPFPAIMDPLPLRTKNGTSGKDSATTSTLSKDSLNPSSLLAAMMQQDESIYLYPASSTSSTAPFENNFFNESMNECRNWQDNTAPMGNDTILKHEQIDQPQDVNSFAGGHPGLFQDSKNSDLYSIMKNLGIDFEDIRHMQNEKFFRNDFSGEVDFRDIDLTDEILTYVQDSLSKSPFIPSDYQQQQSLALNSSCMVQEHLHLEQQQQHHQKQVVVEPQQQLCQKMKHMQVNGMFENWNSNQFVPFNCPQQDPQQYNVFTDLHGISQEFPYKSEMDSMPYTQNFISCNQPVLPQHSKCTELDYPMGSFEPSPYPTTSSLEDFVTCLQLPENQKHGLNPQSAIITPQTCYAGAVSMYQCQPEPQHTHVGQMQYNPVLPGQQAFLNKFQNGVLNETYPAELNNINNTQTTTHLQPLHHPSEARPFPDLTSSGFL
Aromatase (Homo sapiens), sequence (P11511 whole entry, looked up): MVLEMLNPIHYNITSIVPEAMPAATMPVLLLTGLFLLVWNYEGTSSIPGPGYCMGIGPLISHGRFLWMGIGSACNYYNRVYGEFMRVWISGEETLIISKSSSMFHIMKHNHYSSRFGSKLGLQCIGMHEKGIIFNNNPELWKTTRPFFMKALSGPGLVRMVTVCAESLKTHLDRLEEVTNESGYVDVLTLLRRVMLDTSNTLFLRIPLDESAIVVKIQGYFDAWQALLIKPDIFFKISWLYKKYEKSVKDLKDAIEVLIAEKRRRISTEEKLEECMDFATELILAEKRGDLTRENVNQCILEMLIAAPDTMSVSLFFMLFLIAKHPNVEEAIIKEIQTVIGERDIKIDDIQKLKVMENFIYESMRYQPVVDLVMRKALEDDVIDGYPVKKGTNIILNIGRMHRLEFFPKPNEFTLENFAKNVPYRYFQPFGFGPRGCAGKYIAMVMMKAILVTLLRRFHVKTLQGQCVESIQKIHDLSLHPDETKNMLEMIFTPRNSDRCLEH
Estrogen receptor (Homo sapiens), sequence (P03372 whole entry, looked up): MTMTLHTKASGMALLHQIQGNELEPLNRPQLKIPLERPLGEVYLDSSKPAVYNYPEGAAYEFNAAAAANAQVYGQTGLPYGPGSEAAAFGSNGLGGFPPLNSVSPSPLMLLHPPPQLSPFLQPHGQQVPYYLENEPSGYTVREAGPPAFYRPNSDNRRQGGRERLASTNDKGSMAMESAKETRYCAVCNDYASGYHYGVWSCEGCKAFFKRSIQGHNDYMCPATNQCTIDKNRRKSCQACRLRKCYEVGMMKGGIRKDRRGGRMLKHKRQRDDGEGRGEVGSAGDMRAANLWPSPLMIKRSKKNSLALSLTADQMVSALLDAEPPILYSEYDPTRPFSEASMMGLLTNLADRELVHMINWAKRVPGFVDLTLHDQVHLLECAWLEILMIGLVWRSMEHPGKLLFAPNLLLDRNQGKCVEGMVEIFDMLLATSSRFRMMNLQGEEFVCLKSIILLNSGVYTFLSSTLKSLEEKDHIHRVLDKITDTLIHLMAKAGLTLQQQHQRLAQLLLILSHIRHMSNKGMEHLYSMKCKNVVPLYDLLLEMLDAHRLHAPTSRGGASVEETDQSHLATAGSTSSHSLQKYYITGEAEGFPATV
Peroxisome proliferator-activated receptor gamma (Homo sapiens), sequence (P37231 whole entry, looked up): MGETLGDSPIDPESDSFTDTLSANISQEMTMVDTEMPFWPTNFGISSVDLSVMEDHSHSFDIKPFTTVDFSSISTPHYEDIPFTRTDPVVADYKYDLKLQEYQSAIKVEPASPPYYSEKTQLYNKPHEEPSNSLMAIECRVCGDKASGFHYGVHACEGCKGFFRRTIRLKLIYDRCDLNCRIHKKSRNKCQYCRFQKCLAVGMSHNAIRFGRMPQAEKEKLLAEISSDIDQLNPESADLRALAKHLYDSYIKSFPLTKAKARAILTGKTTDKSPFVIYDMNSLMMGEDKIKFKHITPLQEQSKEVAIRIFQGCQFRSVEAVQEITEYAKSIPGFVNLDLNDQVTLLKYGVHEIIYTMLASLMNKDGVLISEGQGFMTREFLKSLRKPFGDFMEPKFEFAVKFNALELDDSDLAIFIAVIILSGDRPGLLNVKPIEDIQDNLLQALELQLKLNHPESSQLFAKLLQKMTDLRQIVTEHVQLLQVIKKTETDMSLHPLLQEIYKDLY

CCCCCCCCCCCCCCC(=O)NC(CO)CCCCCCCCCCCCCC (centres undefined)
not listed: [19]
inactive: all other assays above

O=C(NCN1CCOCC1)c1cnccn1
not listed: [18]
inactive: all other assays above

C/C(CC(C)C)=N\O
not listed: [12] | [13] | [14] | [15]
inactive: all other assays above

Cc1ccc(N)cc1S(=O)(=O)O
inactive: all assays above

CC1=C(O)C(=O)C(C)O1 (centres undefined)
not listed: [12] | [13] | [14]
inactive: all other assays above

CCC(C)C(=O)OCCc1ccccc1 (centres undefined)
inactive: all assays above

N#CCC(=O)NN
not listed: [16] | [18]
inactive: all other assays above

CN(C)CCCCl
not listed: [7] | [8] | [11] | [13] | [14]
inactive: all other assays above

NC(=O)[C@@H]1CSSCCC(=O)N[C@@H](CCCCN=C(N)N)C(=O)NCC(=O)N[C@@H](CC(=O)O)C(=O)N[C@@H](Cc2c[nH]c3ccccc23)C(=O)N2CCC[C@H]2C(=O)N1 ([Mpa][hArg]GDWPC-NH2; disulfide 1-7)
not listed: [6] | [7]
inactive: all other assays above

CC1(C)Cc2cccc(N)c2O1
not listed: [8]
inactive: all other assays above

CC1(C)CC(OC(=O)CCCCCCCCC(=O)OC2CC(C)(C)NC(C)(C)C2)CC(C)(C)N1
active: [1] 2.96 µM | [2] 5.91 µM
not listed: [5] | [8] | [16]
inactive: all other assays above

O=C1CCC(=O)N1Cl
not listed: [8]
inactive: all other assays above

CCCc1ccc(O)cc1
not listed: [7] | [8] | [11]
inactive: all other assays above

CN(C)CCOC(=O)C(c1ccccc1)C1(O)CCCC1 (centres undefined)
not listed: [8] | [14] | [19]
inactive: all other assays above

C=CCCCC
not listed: [7] | [8] | [16]
inactive: all other assays above

CC(C)CO
not listed: [10] | [13] | [14] | [19]
inactive: all other assays above

— PubChem BioAssay (Tox21)
